PubChem BioAssay AID1159580 (chemical genetic matrix, 2015)
Hit rate of the full screen: of about 5,500 compounds, about 2,000 (36%) were called active. Roughly 18% stayed inconclusive and do not appear here. No stated cut-off is given here; in the data, active means normalized growth mostly below about 0.91 (no sharp cut-off); inconclusive means no clear call, values can overlap the other calls; inactive means mostly above about 0.92. The list shows a part of the results.

Assay: chemical genetic growth profiling, strain panel (AID 1159580);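 further: tested at 20 µM; growth read once vehicle control cultures reached saturation at 30 °C; 1 = growth at the plate median or of vehicle wells; lower values mean less growth of the strain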
Conditions: S. cerevisiae deletion strains, growth OD
[1] = locus YDL101C, strain DUN1, hits give low values
[2] = locus YHR030C, strain SLT2, hits give low values

Measured: normalized growth

OC(CN1CCN(c2nc3ccc(Cl)cc3s2)CC1)Cn1ccc2ccccc21 (stereo not given)
inactive: locus YAR019C, strain CDC15, hits give low values 1 | locus YBL105C, strain PKC1, hits give low values 0.99 | locus YBR135W, strain CKS1, hits give low values 0.991 | locus YBR136W, strain MEC1, hits give low values 0.996 | locus YBR160W, strain CDC28, hits give low values 0.985 | locus YDL017W, strain CDC7, hits give low values 0.996 | locus YDL028C, strain MPS1, hits give low values 0.99 | [1] 0.989 | locus YDL108W, strain KIN28, hits give low values 0.986 | locus YDL132W, strain cdc53, hits give low values 1 | locus YDL214C, strain PRR2, hits give low values 0.92 | locus YDR052C, strain DBF4, hits give low values 1 | locus YDR054C, strain cdc34, hits give low values 0.996 | locus YDR226W, strain ADK1, hits give low values 0.99 | locus YDR477W, strain SNF1, hits give low values 0.935 | locus YER123W, strain YCK3, hits give low values 0.903 | locus YER133W, strain GLC7, hits give low values 0.93 | locus YFL009W, strain cdc4, hits give low values 0.993 | locus YFL029C, strain CAK1, hits give low values 0.989 | locus YFR003C, strain YPI1, hits give low values 0.992 | locus YFR019W, strain FAB1, hits give low values 0.935 | locus YFR028C, strain CDC14, hits give low values 0.995 | locus YGR040W, strain KSS1, hits give low values 0.934 | locus YGR052W, strain FMP48, hits give low values 1.02 | locus YGR092W, strain DBF2, hits give low values 0.96 | [2] 0.864 | locus YHR079C, strain IRE1, hits give low values 0.955 | locus YHR082C, strain KSP1, hits give low values 1.05 | locus YHR205W, strain SCH9, hits give low values 0.97 | locus YIL147C, strain SLN1, hits give low values 0.999 | locus YJL095W, strain BCK1, hits give low values 0.954 | locus YJL128C, strain PBS2, hits give low values 0.942 | locus YJL157C, strain FAR1, hits give low values 0.924 | locus YJR016C, strain ILV3, hits give low values 0.991 | locus YJR066W, strain TOR1 (second series), hits give low values 0.875 | locus YJR066W, strain TOR1, hits give low values 0.991 | locus YKL048C, strain ELM1, hits give low values 0.981 | locus YKL067W, strain YNK1, hits give low values 0.924 | locus YKL101W, strain HSL1, hits give low values 0.942 | locus YKL193C, strain SDS22, hits give low values 0.994 | locus YKL203C, strain TOR2, hits give low values 0.981 | locus YLR113W, strain HOG1, hits give low values 0.864 | locus YLR133W, strain CKI1, hits give low values 0.942 | locus YLR403W, strain SFP1, hits give low values 0.926 | locus YML070W, strain DAK1, hits give low values 0.927 | locus YMR001C, strain CDC5, hits give low values 0.988 | locus YMR205C, strain PFK2 (second series), hits give low values 0.948 | locus YMR277W, strain FCP1, hits give low values 1 | locus YNL006W, strain LST8, hits give low values 0.985 | locus YNL020C, strain ARK1, hits give low values 0.942 | locus YNL161W, strain CBK1, hits give low values 0.982 | locus YNL183C, strain NPR1, hits give low values 1 | locus YNL207W, strain RIO2, hits give low values 1 | locus YNL222W, strain SSU72, hits give low values 0.999 | locus YNL307C, strain MCK1 (second series), hits give low values 0.935 | locus YOL078W, strain AVO1, hits give low values 0.976 | locus YOL136C, strain PFK27, hits give low values 0.912 | locus YOR061W, strain CKA2, hits give low values 0.952 | locus YOR119C, strain RIO1, hits give low values 1.01 | locus YOR231W, strain MKK1, hits give low values 0.947 | locus YOR329C, strain SCD5, hits give low values 0.986 | locus YPL031C, strain PHO85, hits give low values 0.938 | locus YPL153C, strain RAD53, hits give low values 0.959 | locus YPL204W, strain HRR25, hits give low values 0.895 | locus YPL209C, strain IPL1, hits give low values 0.989 | locus YPL256C, strain CLN2, hits give low values 0.938 | locus YPR025C, strain CCL1, hits give low values 0.99 | locus YPR106W, strain ISR1, hits give low values 0.991 | locus YPR111W, strain DBF20, hits give low values 0.967 | strain NNK1, hits give low values 0.974 | strain TSCII, hits give low values 0.995

OC(CN1CCN(c2nc3ccc(Cl)cc3s2)CC1)CN1CCCN(c2ncc(C(F)(F)F)cc2Cl)CC1 (stereo not given)
inactive: locus YAL013W, strain DEP1, hits give low values 1 | locus YBR229C, strain ROT2, hits give low values 0.943 | locus YCL061C, strain MRC1, hits give low values 0.997 | [1] 1.03 | locus YDR150W, strain NUM1, hits give low values 0.942 | locus YGR078C, strain PAC10, hits give low values 1.02 | locus YHR087W, strain rtc3, hits give low values 0.952 | locus YJL187C, strain SWE1, hits give low values 0.995 | locus YJR043C, strain POL32, hits give low values 1.02 | locus YJR075W, strain HOC1, hits give low values 1.01 | locus YLR058C, strain SHM2 (second series), hits give low values 0.999 | locus YMR219W, strain ESC1, hits give low values 1.01 | locus YMR263W, strain SAP30, hits give low values 1.02 | locus YNL153C, strain GIM3, hits give low values 1 | locus YNL322C, strain KRE1, hits give low values 1.03 | locus YPL055C, strain LGE1, hits give low values 0.985
active: locus YDL134C, strain PPH21, hits give low values 0.0459 | locus YEL061C, strain CIN8, hits give low values 0.0536 | [2] 0.068 | locus YKL190W, strain CNB1, hits give low values 0.0453 | locus YLR039C, strain RIC1, hits give low values 0.0605 | locus YLR085C, strain ARP6, hits give low values 0.0639 | locus YLR262C, strain YPT6, hits give low values 0.0604 | locus YML094W, strain GIM5, hits give low values 0.0664 | locus YNL298W, strain CLA4 (second series), hits give low values 0.0802 | locus YNR030W, strain Alg12, hits give low values 0.0638 | locus YOL006C, strain TOP1, hits give low values 0.0656 | locus YPL241C, strain CIN2, hits give low values 0.0618 | locus YPR135W, strain CTF4, hits give low values 0.16
